# Reference: PubChem BioAssay (NCATS)
# Inconclusive results are not listed. Where a call stands in place of a potency, no number is given. The source made the active and inactive calls. Calls come from the whole dose curve; as a rule, active = well fitted curve in the direction sought with a large enough effect; inconclusive = small, poorly fitted or top-dose-only effect, or another doubt; inactive = no such curve, though single readings can be large; an effect the other way counts as inactive or inconclusive.
# Columns and labels:
# Furin (Homo sapiens) = Furin (Homo sapiens) (UniProt P09958); experiment: Furin counterscreen qHTS for Zika virus inhibitors (AID 1347149); note: nearly all actives have a fitted effect of over 70% in size; note: potency is the fitted concentration of half-maximal effect
# Summary of the method: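 Fluorogenic cleavage of BOC-RVRR-AMC (2 microM final, Km ~15 µM) was monitored (ex 340, em 450 nm) at 37C after 15 min RT preincubation of 5 nM furin with compounds in HEPES pH 7.0 buffer with CaCl2 and Triton X-100. Percent inhibition was fitted to a 4-parameter Hill curve.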
# [1] = tested on: Zika virus NS2B-NS3 protease (linked construct); experiment: Confirmatory screen NINDS AMC qHTS for Zika virus inhibitors (AID 1347152); note: nearly all actives have a fitted effect of over 70% in size; note: potency is the fitted concentration of half-maximal effect
# Summary of the method: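 Linked NS2B-NS3 protease, 1 nM, in 10 mM Tris-HCl pH 8.0, 0.01% Tween 20; compounds preincubated 15 min at room temperature. Nle-KRR-AMC 10 microM (Km 18.3 µM); 15-min fluorescence change (340/450 nm) fitted to 4-parameter Hill.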
# [2] = tested on: Zika virus NS2B-NS3 protease (unlinked complex); experiment: Confirmatory screen GU AMC qHTS for Zika virus inhibitors (AID 1347153); note: nearly all actives have a fitted effect of over 70% in size;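 for potency: enzyme at 25 nM with substrate at 10 µM below its Km of 18.3 µM; potency is the fitted concentration of half-maximal effect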
# Summary of the method: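 Unlinked NS2B-NS3 complex (25 nM) in 10 mM Tris-HCl pH 8.0, 0.01% Tween 20 preincubated 15 min with compound, then 10 microM Bz-Nle-KRR-AMC (Km 18.3 µM). Fluorescence change over 15 min, normalized, Hill-fitted.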
# [3] = tested on: Zika virus NS2B-NS3 protease (unlinked); experiment: Optimization of GU AMC qHTS for Zika virus inhibitors: Unlinked NS2B-NS3 protease assay (AID 1347151); note: potency is the fitted concentration of half-maximal effect; nearly all actives have a fitted effect of over 80% in size
# Summary of the method: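 Noncovalent NS2B hydrophilic domain–NS3 protease complex (25 nM final) in 10 mM Tris-HCl pH 8.0, 0.01% Tween 20; AMC substrate, room temperature 15 min (~20% conversion); fluorescence change normalized, 4-parameter Hill fit.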
# [4] = tested on: Zika virus NS2B-NS3 protease (linked); experiment: 384 well plate NINDS AMC confirmatory qHTS for Zika virus inhibitors (AID 1347163); note: nearly all actives have a fitted effect of over 50% in size; note: potency is the fitted concentration of half-maximal effect
# Summary of the method: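 Linked NS2B-NS3 protease (final 5 nM, 30 nM or 60 nM) was preincubated with compounds (final up to 1 mM) for ~15 minutes. Ac-VKTGKR-AMC substrate (final 30 microM) then reacted for 25 minutes at room temperature in the dark. Fluorescence (ex 355/em 460 nm) was normalized to no-enzyme and no-inhibitor controls.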
# [5] = tested on: Zika virus NS2B-NS3 protease (linked construct); experiment: 384 well plate NINDS Rhodamine confirmatory qHTS for Zika virus inhibitors (AID 1347164);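 note: fluorescence from protease cleavage of Ac-LKRR-rhodamine 110 substrate; potency is the fitted concentration of half-maximal effect; nearly all actives have a fitted effect of over 65% in size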
# Summary of the method: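 Linked NS2B-NS3 protease (final 5, 30 or 60 nM) preincubated ~15 minutes with compounds, then 10 microM Ac-LKRR-Rhodamine 110 added. Fluorescence (485/538 nm) read after 25 minutes at room temperature, normalized to no-enzyme and no-inhibitor controls.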
# [6] = Vero cells viability qHTS for Zika virus inhibitors (AID 1347167); note: potency is the fitted concentration of half-maximal effect
# Summary of the method: (§1)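 Cells seeded at 2.5 x 10^5 cells/mL in DMEM with 4% FBS and attached overnight at 37 degrees C, then exposed to compound for 24 to 48 hours. Viability read as ATP content by CellTiter Glo luminescence.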
# [7] = Tertiary RLuc qRT-PCR qHTS assay for Zika virus inhibitors (AID 1347169); note: nearly all actives have a fitted effect of over 55% in size; note: potency is the fitted concentration of half-maximal effect
# Summary of the method: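 Vero cells (1,000/well) infected with recombinant ZIKV-RLuc (Cambodian) at MOI 1-2 after compound addition, 48-72 hrs at 37 degrees C. Live-cell Renilla luciferase substrate added; luminescence read after 1-1.5 hrs.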
# [8] = biological target: Cytochrome P450 3A4 (Homo sapiens) (UniProt P08684); experiment: qHTS Assay for Inhibitors and Substrates of Cytochrome P450 3A4 (AID 884); note: series mostly up to about 57 µM; nearly all actives have a fitted effect of over 50% in size
# Summary of the method: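 20 nM human CYP3A4 with 25 uM Luciferin-PPXE (at KM) in 200 mM KPO4, preincubated 10 min with compound; NADPH regeneration started a 60 min RT reaction. Luciferin detected by luminescence, normalized to 57 uM ketoconazole as full inhibition.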
# [9] = biological target: Cytochrome P450 3A4 (Homo sapiens) (UniProt P08684); experiment: qHTS Assay for Activators of Cytochrome P450 3A4 (AID 885); note: potency is the fitted concentration of half-maximal effect; nearly all actives have a fitted effect of over 65% in size
# Summary of the method: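 Human CYP3A4 (20 nM) with Luciferin-PPXE at 25 uM (its KM) in 200 mM KPO4; 10 min compound preincubation, then NADPH regeneration and 60 min reaction at RT. Luciferin read by luminescence; normalized to 57 uM ketoconazole full inhibition.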
# [10] = Confirmatory screen NINDS Rhodamine qHTS for Zika virus inhibitors (AID 1347161); note: potency is the fitted concentration of half-maximal effect; nearly all actives have a fitted effect of over 60% in size
# Summary of the method: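 Rhodamine110-peptide cleavage (1.5 µM substrate) by 25 nM linked NS2B-NS3 enzyme at pH 8.0 (Tris, Tween 20), after 15 min RT preincubation with compounds; 15-min fluorescence change normalized to controls and Hill-fitted.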
# [11] = HepG2 cells viability qHTS for Zika virus inhibitors (AID 1347168)
# Summary of the method: as §1
# [12] = Primary qHTS for small molecule stabilizers of the endoplasmic reticulum resident proteome: Secreted ER Calcium Modulated Protein (SERCaMP) assay (AID 1508630)
# Summary of the method: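 GLuc-SERCaMP-expressing SH-SY5Y cells, pretreated 16 h with compound, are challenged with thapsigargin to empty ER calcium stores; after 4 h, coelenterazine is added directly to the medium and luminescence is imaged.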
# [13] = ZIKV-mCherry secondary qHTS for Zika virus inhibitors (AID 1347158); note: top concentration of the series differs between compounds
# Summary of the method: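 Vero cells (5,000/well) were given compound, then infected with ZIKV-mCherry at MOI 1 for 48–72 h at 37 °C. After PFA fixation and Hoechst staining, imaging gave percent mCherry-positive cells. The positivity threshold was RFU above 450, 3 SD over negative controls.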
# [14] = Confirmatory screen GU Rhodamine qHTS for Zika virus inhibitors qHTS (AID 1347157); note: nearly all actives have a fitted effect of over 70% in size; note: potency is the fitted concentration of half-maximal effect
# Summary of the method: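 Compounds, tested up to 114 microM, were incubated for 15 minutes with 25 nM unlinked NS2B-NS3 protease at pH 8.0. Cleavage of 1.5 microM Rhodamine110 substrate was then followed by fluorescence for 15 minutes.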
# Sequence of Furin (Homo sapiens) (P09958 whole entry, looked up): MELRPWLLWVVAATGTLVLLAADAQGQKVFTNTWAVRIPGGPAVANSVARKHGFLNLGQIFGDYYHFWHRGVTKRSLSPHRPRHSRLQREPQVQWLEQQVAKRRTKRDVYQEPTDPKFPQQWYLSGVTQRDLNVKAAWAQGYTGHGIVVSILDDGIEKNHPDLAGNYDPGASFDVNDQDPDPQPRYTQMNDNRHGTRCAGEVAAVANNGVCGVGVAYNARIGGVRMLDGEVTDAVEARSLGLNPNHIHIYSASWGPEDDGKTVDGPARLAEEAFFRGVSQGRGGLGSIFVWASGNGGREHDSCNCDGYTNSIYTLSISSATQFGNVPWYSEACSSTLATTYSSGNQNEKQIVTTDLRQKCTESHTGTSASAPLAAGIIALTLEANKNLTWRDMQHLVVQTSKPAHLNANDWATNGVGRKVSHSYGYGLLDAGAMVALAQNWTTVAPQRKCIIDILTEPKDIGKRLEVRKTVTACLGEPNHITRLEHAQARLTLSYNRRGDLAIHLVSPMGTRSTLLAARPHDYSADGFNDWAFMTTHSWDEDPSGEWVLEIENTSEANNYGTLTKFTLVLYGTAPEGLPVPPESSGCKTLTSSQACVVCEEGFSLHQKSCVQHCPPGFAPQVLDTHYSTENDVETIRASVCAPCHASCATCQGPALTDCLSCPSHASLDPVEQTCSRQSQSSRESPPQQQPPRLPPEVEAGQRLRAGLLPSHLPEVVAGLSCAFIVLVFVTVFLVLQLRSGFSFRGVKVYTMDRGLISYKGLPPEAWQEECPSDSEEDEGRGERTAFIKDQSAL
# Sequence of Cytochrome P450 3A4 (Homo sapiens) (P08684 whole entry, looked up): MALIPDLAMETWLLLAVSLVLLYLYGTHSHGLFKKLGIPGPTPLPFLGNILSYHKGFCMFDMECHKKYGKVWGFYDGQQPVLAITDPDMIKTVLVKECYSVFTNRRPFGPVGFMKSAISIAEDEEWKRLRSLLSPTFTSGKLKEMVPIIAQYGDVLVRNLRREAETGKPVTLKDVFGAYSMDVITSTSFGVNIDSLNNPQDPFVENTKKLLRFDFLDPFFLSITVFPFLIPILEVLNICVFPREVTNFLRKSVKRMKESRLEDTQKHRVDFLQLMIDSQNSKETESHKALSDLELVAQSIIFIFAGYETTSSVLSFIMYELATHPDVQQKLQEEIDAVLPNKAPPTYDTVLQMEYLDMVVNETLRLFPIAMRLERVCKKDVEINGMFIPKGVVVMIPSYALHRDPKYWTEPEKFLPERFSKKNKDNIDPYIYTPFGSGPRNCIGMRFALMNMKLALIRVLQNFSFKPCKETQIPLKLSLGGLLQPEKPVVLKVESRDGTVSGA
structure (smiles),measurement,setting,value
COc1ccc(-c2ccnc(N[C@H]3CO[C@H]4[C@@H]3OC[C@@H]4NS(=O)(=O)c3ccc4ccccc4c3)n2)cc1,Potency,Furin (Homo sapiens),inactive
same,Potency,[1],inactive
same,Potency,[2],inactive
O=C(Nc1cccc2ccccc12)O[C@@H]1CO[C@H]2[C@@H]1OC[C@@H]2NS(=O)(=O)c1cccc2cccnc12,Potency,Furin (Homo sapiens),inactive
same,Potency,[1],inactive
same,Potency,[2],inactive
Oc1cc2ccccc2c2ccccc12,Potency,Furin (Homo sapiens),inactive
same,Potency,[3],44.1 µM (active)
same,Potency,[4],inactive
same,Potency,[5],447 µM (active)
same,Potency,[6],19 µM (active)
same,Potency,[7],6.02 µM (active)
NC(=O)[C@@H](CCCN=C(N)N)NC(=O)[C@@H](CCCN=C(N)N)NC(=O)[C@@H](CCCN=C(N)N)NC(=O)[C@@H](CCCN=C(N)N)NC(=O)[C@@H](CCCN=C(N)N)NC(=O)[C@H](N)CCCN=C(N)N,Potency,Furin (Homo sapiens),2.51 µM (active)
CC(=O)NC(CC(C)C)C(=O)NC(CC(C)C)C(=O)NC(C=O)CCCN=C(N)N (configuration not stated),Potency,Furin (Homo sapiens),inactive
O=C(O)c1c(Sc2ccccc2)c2cc(Cl)ccc2n1Cc1ccc(Cl)cc1,Potency,[8],inactive
same,Potency,[9],7.94 µM (active)
same,Potency,Furin (Homo sapiens),21.5 µM (active)
same,Potency,[1],6.81 µM (active)
same,Potency,[2],19.2 µM (active)
same,Potency,[10],1.24 µM (active)
same,Potency,[4],126 µM (active)
same,Potency,[5],22.4 µM (active)
same,Potency,[6],inactive
same,Potency,[11],inactive
same,Potency,[12],inactive
N#Cc1ccc(OCC2CN(Cc3cccc(C(F)(F)F)c3)C(=O)c3c(ccnc3-c3ccc(OCC(=O)O)cc3)O2)cc1 (configuration not stated),Potency,Furin (Homo sapiens),inactive
same,Potency,[1],inactive
same,Potency,[13],inactive
same,Potency,[5],39.8 µM (active)
same,Potency,[7],inactive
C[C@@H](NC(=O)c1ccc(Cl)cc1)c1c(-c2ccc(F)cc2)noc1C(=O)O,Potency,Furin (Homo sapiens),inactive
same,Potency,[1],inactive
same,Potency,[13],inactive
same,Potency,[7],inactive
O=C(O)c1ccc(-c2cccc(C(F)(F)F)c2)cc1,Potency,Furin (Homo sapiens),inactive
same,Potency,[1],inactive
same,Potency,[2],inactive
same,Potency,[7],inactive
O=C(COc1ccccc1F)Nc1ccccc1C(=O)OCc1cc(=O)n2nc(C3CC3)sc2n1,Potency,Furin (Homo sapiens),inactive
same,Potency,[14],inactive
O=C(O)c1cc(-c2ccc(C(F)(F)F)cc2)nc2n[nH]c(-c3ccccc3)c12,Potency,Furin (Homo sapiens),52.7 µM (active)
same,Potency,[14],63.1 µM (active)
same,Potency,[13],inactive
same,Potency,[10],50.1 µM (active)
same,Potency,[4],inactive
same,Potency,[5],141 µM (active)
same,Potency,[7],inactive
